{
  "source": "PubChem BioAssay AID651598",
  "about": "(Sanford-Burnham Center for Chemical Genomics, 2012)",
  "note": "Where “and” joins values, the source holds several entries; their conditions need not be identical. Equal entries are not always repeated.",
  "data": [
    {"target": "C-X-C chemokine receptor type 6 (Homo sapiens) (UniProt O00574)", "sequence (O00574 whole entry, looked up)": "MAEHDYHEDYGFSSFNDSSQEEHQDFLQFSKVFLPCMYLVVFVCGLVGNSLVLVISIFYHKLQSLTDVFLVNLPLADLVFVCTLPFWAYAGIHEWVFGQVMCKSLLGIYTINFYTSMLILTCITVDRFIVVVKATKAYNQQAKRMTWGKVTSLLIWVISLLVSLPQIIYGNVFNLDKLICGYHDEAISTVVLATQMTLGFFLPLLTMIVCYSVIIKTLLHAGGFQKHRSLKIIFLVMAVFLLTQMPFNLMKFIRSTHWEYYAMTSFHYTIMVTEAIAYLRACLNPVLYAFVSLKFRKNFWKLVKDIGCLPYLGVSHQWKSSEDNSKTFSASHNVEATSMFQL", "test": "APJ beta-arrestin recruitment blockade alongside CXCR6 – cell-based, DiscoveRx, panel, CHO-K1, counter-screen for CXCR6 antagonist project, SAR follow-up (AID 651598)", "conditions": "CHO-K1 PathHunter beta-arrestin luminescence, antagonist mode; run 3, at 80 µM (top of the series)", "values": [
      {"smiles": "COc1cc(C(=O)NC2CC3CCC(C2)N3CC(=O)Nc2ccccc2)cc(OC)c1OC", "note": "(stereo not drawn)", "inhibition": "56.5% and 4.53%"},
      {"smiles": "COc1cc(C(=O)NC2CCN(CC(=O)Nc3ccccc3)CC2)cc(OC)c1OC", "inhibition": "6.56%"},
      {"smiles": "COc1cc(C(=O)NC2CC3CCCC(C2)N3CC(=O)Nc2ccccc2)cc(OC)c1OC", "note": "(stereo not drawn)", "inhibition": "91% and 42.4% and 18.6%"}
    ]}
  ]
}
